Epigenetic reg: regulators of epigenetic silencing causing reporter derepression in mouse cells | actives 0.2% (n = 280,000) | Potency, µM (top dose mostly 53.9 µM), for the others: top-dose GFP activation, hits mostly activators | murine LDR cells, GFP reporter derepression, 30 h; active means well fitted activation curve with a large enough effect; inconclusive means small, poorly fitted or top-dose-only effect; further: potency means the concentration at half of the fitted maximal effect; % of control where 0% means no effect; nearly all actives have a fitted effect of over 60% in size
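In this reporter-derepression format, murine cells bearing a silenced integrated CMV-GFP locus incubate with test compound (30 h, 37 C), then are washed and imaged; fluorescent objects of 20–120 um count as induced cells.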
D1 antagonist: blocks dopamine activation of the human D1 receptor; P21728; HEK293 TREx D1 cells, calcium flux, dopamine EC80; hits give low values; activity change, negative = inhibition, % at 10 µM; actives 3.2% (n = 360,000); AID 504652; in the data active means activity change below about -30%; further: on the % scale 0 is the no-effect control and ±100 the full control effect
Target sequence (P21728 whole entry, looked up): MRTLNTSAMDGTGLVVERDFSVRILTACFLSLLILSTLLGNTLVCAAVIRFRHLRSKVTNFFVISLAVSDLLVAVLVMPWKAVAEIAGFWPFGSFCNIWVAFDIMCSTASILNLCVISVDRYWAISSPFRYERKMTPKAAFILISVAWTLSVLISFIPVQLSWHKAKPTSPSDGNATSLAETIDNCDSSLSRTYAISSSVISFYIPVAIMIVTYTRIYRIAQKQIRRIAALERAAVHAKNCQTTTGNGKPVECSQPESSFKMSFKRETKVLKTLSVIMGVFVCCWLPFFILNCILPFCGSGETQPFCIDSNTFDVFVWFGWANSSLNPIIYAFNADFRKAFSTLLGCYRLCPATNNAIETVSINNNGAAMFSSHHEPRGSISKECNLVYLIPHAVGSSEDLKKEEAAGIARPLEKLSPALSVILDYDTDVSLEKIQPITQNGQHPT
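Kinetic fluorescence of a calcium dye serves as the read-out. D1-expressing Hek293 Trex cells, induced overnight at 30 C, are exposed to compound for 180 s before an EC80 dopamine addition, then read 180 s further.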
TRHR ag: activates the human TRH receptor; activation, % at 2 µM; TRHR cells, calcium flux fluo-8, FDSS agonist mode; P34981; AID 493084; actives 0.18% (n = 360,000); further: 0% is about no effect
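In this calcium-flux screen, cells bearing human TRHR are dye-loaded with fluo-8, baselined for 10 cycles, then exposed to library compounds; positive kinetic calcium responses during the agonist phase mark hits, with TRH as control.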
D1 agonist: human D1 receptor agonism; P21728; HEK293 T-REx D1 cells, calcium flux, agonist mode; activation, % at 2 µM; actives 1% (n = 360,000); further: 0% is about no effect
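Inducible HEK293 T-REx D1 cells, force-coupled to calcium signalling, were plated at 4000 cells/well with tetracycline and held overnight at 30 C. After no-wash calcium dye loading, compound-evoked calcium rise over 180 s flagged agonists.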
D1 potentiator: enhances dopamine response at the human D1 receptor | actives 0.036% (n = 360,000) | HEK293 TREx D1 cells, calcium flux, dopamine EC20 potentiation | potentiation, % at 10 µM | P21728; in the data active means potentiation above about 30%; further: 0% is about no effect
TRHR PAM: allosterically enhances the human TRH receptor. TRHR cells, fluo-8 calcium fluorescence, EC20 TRH enhancement. actives 0.66% (n = 360,000). P34981. enhancement, % at 2 µM. AID 493056; in the data active means enhancement above about 30%; further: 0% is about no effect
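TRHR-expressing cells loaded with fluo-8 calcium dye were read kinetically (ex 480/em 530) during compound addition, then stimulated with an EC20 of TRH (10 nM final). Enhancement of the Gq-mediated intracellular calcium response was scored.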
The depositor's hits bear a star; ? = inconclusive; . = not tested or not shown; ! = not active in a repeat; [ ] = remark or other dose. Only some compounds are listed: those with a hit (about 4.6% of all), similar ones and a draw of the others. Unless noted, no stated cut-off is given here; in the data, active means activation above about 30%; inactive means the rest.

SMILES	Epigenetic reg	D1 antagonist	TRHR ag	D1 agonist	D1 potentiator	TRHR PAM
OC(CCCN1CCCCC1)(c1ccccc1)c1ccccc1	-1%	-34*	0	3	-3	4
CC(C)C(C(=O)Nc1ccncc1)c1ccc(Cl)cc1 (centres undefined)	.	-7	8	51*	0	-3
Cc1ccc2oc(C(=O)N(Cc3cccc(F)c3)C3CCS(=O)(=O)C3)c(C)c2c1 (centres undefined)	1%	-18	0	7	2	3
COc1ccc(S(=O)(=O)N(Cc2nc(-c3ccc(Cl)cc3)no2)C2CCCCC2)cc1	0%	2	3	17	-2	-8
CCCCSCCCNC(=O)CN1C(=O)COc2ccc(S(=O)(=O)N3CCCC3)cc21	-1%	-4	1	6	-3	-3
COc1ccc(-c2cc(CCCC(=O)NCCc3ccc(OC)cc3OC)no2)cc1	0%	-44*	3	21	-8	-15
O=C(/C=C/c1ccc(O)cc1)c1ccccc1	-1%	-7	2	9	-6	-7
N[C@H](CCC(=O)N[C@H](CSN=O)C(=O)NCC(=O)O)C(=O)O	1%	.	.	.	.	.
Cc1ccc2oc(=O)c3cc(C(=O)Nc4ccccc4C(N)=O)sc3c2c1	1%	1	0	1	-1	22
CCc1ccc(-c2cc(C)no2)cc1S(=O)(=O)N1CCC(C)CC1	.	2	0	5	-2	-3
COc1ccc(NC(=S)NNC(=O)COc2ccc(Cl)cc2Cl)cc1	0%	-4	1	44*	-4	-2
COC(=O)c1ccc(C(NC(=O)OCc2ccccc2)/C(=C/[C@@H](C)C(=O)N[C@@H](CO)Cc2ccccc2)c2cccnc2)cc1 (some centres undefined)	-1%	.	.	.	.	.
O=C(Nc1ccccc1)C1CC(=O)n2ncnc2N1 (centres undefined)	-2%	-4	1	3	6	-5
CCCCN1CCc2c([nH]c3ccccc23)C1=O	1%	-5	0	1	0	1
COc1ccccc1-c1nc2ccccc2nc1-c1ccccc1OC	3%	3	-1	1	-14	-24
COc1cc(C2NC(=O)c3c(sc4c3CCN(C)C4)N2)ccc1OC(=O)c1ccccc1 (centres undefined)	8%	1	22	38*	4	-6
COC(=O)c1ccccc1NC(=O)CSc1nc(-c2ccccc2)cc(C(F)(F)F)n1	0%	-42*	0	4	-7	-1
COC(C(=O)Nc1ccc(S(=O)(=O)Nc2c(C)cccc2C)cc1)c1ccccc1 (centres undefined)	2%	8	2	35*	-1	-5
Cc1ccc(S(=O)(=O)NCCc2nnc3ccc(SCc4ccccc4C)nn23)cc1	-1%	4	-1	2	5	-4
COc1cccc(CNc2nnnn2C)c1OC	.	19	0	-2	-4	-1
CC(C)(C)c1ccc(C(=O)Nc2sc3c(c2C#N)CCC(C(C)(C)C)C3)cc1 (centres undefined)	-1%	2	-2	0	-1	26
COc1ccc(CCNC(=O)c2nc(-c3ccc(Cl)cc3)n3c2CCCCC3)c(OC)c1	-1%	13	0	6	-2	-11
COC(=O)C1CC1C(NC(=O)[C@H]1CCCCN1)c1ccccc1 (some centres undefined)	0%	.	.	.	.	.
COC(=O)c1oc2ccccc2c1NC(=O)c1ccccc1O	8%	-43*	-1	14	-6	9
Oc1ccc2nnc3c(Br)cnn3c2c1	.	1	52*	171*	-2	-6
SMILES	Epigenetic reg	D1 antagonist	TRHR ag	D1 agonist	D1 potentiator	TRHR PAM
CCCCCCOC(=O)C[N+](C)(C)CCOC1CC2CCC1(C)C2(C)C (centres undefined)	0%	6	-1	92*	0	-1
Cc1cccc(CS(=O)(=O)c2ncc(Cl)c(C(=O)Nc3c(C)cccc3C)n2)c1	.	-32*	1	2	-5	-17
Cc1ccc(-c2noc(-c3nnn(CC(=O)Nc4ccc(C)c(Cl)c4)c3N)n2)cc1	8%	4	0	1	-1	3
CCc1cccc(NC(=O)CCn2c(=O)c3cccn3c3cccnc32)c1	1%	-4	-1	1	-3	7
O=C(NC1CCCCC1)c1sc(=S)n2c1[nH]c(=O)c1ccccc12	-1%	-19	3	29	-6	-4
COc1ccc(NC(=O)CSc2nncn3c2cc2oc(C)cc23)cc1OC	5%	-25	0	11	-5	-9
COc1ccc(C(=O)Nc2cc3cc(Cl)ccc3oc2=O)cc1OC	0%	7	0	-1	-2	-2
Cc1cc(C)c2c(=O)c3c(oc2c1)C(=O)N(CCCOC(C)C)C3c1ccccc1F (centres undefined)	?	-3	-1	0	0	6
O=C(Cn1nnc(-c2ccc(Cl)cc2)n1)NC1CCN(Cc2ccccc2)CC1	-1%	-59*	0	37*	-10	-2
Cc1ccc(S(=O)(=O)N2CCN(C(=O)CCCOc3cccc(C)c3)CC2)cc1	.	-39*	-1	1	0	1
CCOc1cc(CNCCO)cc(Br)c1OCc1ccccc1Cl	1%	24	3	68*	-3	3
COc1cccc(/C=N/NC(=O)CCn2cnc3ccccc32)c1	0%	-9	-1	2	2	1
O=C1C(=Cc2cccn2-c2ccc(O)cc2)C(=O)c2ccccc21	22µM*	-5	7	27	-3	-4
C=Cc1ncc(OC)c2c1[nH]c1ccccc12	.	-55*	1	4	-6	4
Cn1nc(-c2ccccc2)c(C#N)c1Sc1cccc(Cl)c1	-2%	-22	-2	88*	-4	15
CCOC(=O)CN(C(=O)CSc1nnc(-c2cccc(OC)c2)o1)c1ccc(F)cc1	-3%	-22	-1	56*	0	11
COc1ccc(S(=O)(=O)NCCc2csc3nc(-c4ccc(Cl)cc4)nn23)cc1C	1%	.	0	-1	0	2
COc1cccc(NC(=S)NC(=O)Cc2ccc(Cl)cc2)c1	.	0	4	68*	-6	2
CCOc1ccc(CCNC(=O)c2cccc(-n3cnnn3)c2)cc1OCC	.	-31*	0	4	-9	-1
CC(C)CCNC(=O)c1cccc(Nc2nc3ccccc3n3nnnc23)c1	0%	5	-1	0	-3	-1
Cc1ccc(C(C)NC(=S)NCc2ccc(F)cc2)cc1C (centres undefined)	.	-31*	0	8	-6	-5
Cn1cccc1/C=N\NC(=O)C1COc2ccccc2O1 (centres undefined)	.	-38*	0	1	-10	-5
